# Most compounds without a hit are left out; they make up all but 2.3% or so of the library.
# Pol iota inh = DNA polymerase iota (human) inhibition | 390,000 compounds, 1% hits | Potency, µM (top dose mostly 115 µM), usual class: inhibitors | Q9UNA4 | AID 588590 | Pol iota fluorescent replication assay, 10 min
#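 Pol iota at 10 nM preincubated 15 min with compounds at room temperature; reaction started with fluorescent substrate, 50 nM final. Fluorescence read kinetically at 0 and 10 min; buffer-only wells as negative control.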
# WRN helicase inh = inhibitors of human WRN helicase; Q14191; 360,000 compounds, 0.46% hits; WRN helicase unwinding, fluorescent forked duplex, kinetic; Potency, µM (highest dose often 114 µM), hits mostly inhibitors; further: nearly all actives have a fitted effect of over 55% in size
#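 WRN at 20 nM final preincubated with compound 15 min at room temperature; reaction started with 100 nM fluorophore/quencher forked duplex oligonucleotide and 2 mM ATP final. Unwinding followed kinetically by red fluorescence (ex 525, em 598 nm).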
# Pol beta inh = inhibitors of human DNA polymerase beta. P06746. Pol beta primer extension/strand displacement, fluorescence kinetic. Potency, µM (doses to about 114 µM), actives largely listed as inhibitors. 340,000 compounds, 1.3% hits. AID 485314
#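 10 nM enzyme + cpd, 15 min RT; start with substrate 50 nM final; read 0 min and after 10 min RT. Corrected, normalized data; 4-parameter Hill curve fit.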
# POLK inh = DNA polymerase kappa (human) inhibition | Q9UBT6 | purified Pol kappa, fluorescent DNA synthesis assay, 10 min | Potency, µM (highest dose often 107 µM), usual class: inhibitors | 400,000 compounds, 0.53% hits | AID 588579
#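 10 nM Pol kappa preincubated 15 min at room temperature with compounds, then reaction started with substrate at 50 nM final. Fluorescence read kinetically at 0 and 10 min; buffer-only wells served as negative control.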
# Pol eta inh = blocks human DNA polymerase eta activity; 390,000 compounds, 1.2% hits; recombinant Pol eta, fluorescent DNA replication assay; Q9Y253; Potency, µM (top dose mostly 114 µM), most hits filed as inhibitors; AID 588591
#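 Pol eta at 10 nM preincubated with compounds 15 min at room temperature; reaction started with fluorescent substrate (50 nM final) and read kinetically at 0 and 10 min.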
# Numbers stand for hits; i = inactive; ? = inconclusive; nt = no result shown; ! = not confirmed by another sample; [ ] = dose if it differs, or a comment. The call rests on the fitted dose curve; in most records, active means well fitted curve in the direction sought with a large enough effect; inconclusive means small, poorly fitted or top-dose-only effect, or another doubt; inactive means no such curve, though single readings can be large; an effect the other way counts as inactive or inconclusive.
SMILES,Pol iota inh,WRN helicase inh,Pol beta inh,POLK inh,Pol eta inh
COc1cc(OC)c(/C=C/c2ccc3ccccc3[n+]2[O-])c(OC)c1,i,nt,nt,i,nt
CCCCCCC(=O)N(O)C1CC(=O)N(c2ccc(F)cc2)C1=O (stereo unspecified),i,28µM,i,i,i
Clc1cc(Cl)c(OCC#CI)cc1Cl,nt,nt,nt,i[19.4 µM],nt
CCC(=O)NC(c1cccc([N+](=O)[O-])c1)c1c(O)ccc2ccccc12 (stereo unspecified),89µM,i,i,i,i
COc1ccc(CNc2ccccc2)cc1Br,i,i,i,i,i
CC(Oc1ccc(F)cc1)C(=O)Nc1cccc(-c2nn[nH]n2)c1 (stereo unspecified),45µM,i,i,i,45µM
COc1ccc(-c2cc(=O)c3c(O)c(OC)c(O)cc3o2)cc1,i,i,?,i,i
Cc1cc(C)c(NC(=O)CN2C(=O)c3cccnc3Oc3ccc(C)cc32)c(C)c1,89µM,nt,?,i,i
Nc1nc(Nc2ccccc2)nc2c1ncn2[C@@H]1O[C@H](CO)[C@H](O)[C@H]1O,i,nt,i,nt,i
Cc1ccc(C)c(-c2ccc(C(=O)O)o2)c1,nt,nt,nt,i,nt
COc1ccc(CCC(=O)NCc2nc3cccnc3n2Cc2ccccc2)cc1,i,nt,i,i,i
CN(C)c1cc(N2CCOCC2)nc(C#N)n1,i,nt,nt,i,nt
CCOC(=O)c1cc(-c2ccco2)nc2c1c(C)nn2-c1ccccc1,i,i,45µM,i,?
CCOc1ccccc1NC(=O)Nc1ccc2nc(N3CCN(C)CC3)cc(C)c2c1,i,nt,?,i,?
O=C1/C(=C/c2ccco2)Oc2c1ccc(O)c2CN1CCCCC1,?,?,20µM,79µM,22µM
COc1cc(-c2cc(=O)c3c(O)cc(O)cc3o2)ccc1O,i,i,?,i,i
CCN(CC)CCNC(=O)c1cc2c(-c3ccc(Cl)cc3)nn(C)c2s1,?,i,16µM,i,i
C=COC(=O)/C=C/C,nt,nt,nt,i,nt
CCOc1ccc(CNC(=O)C2CCN(S(=O)(=O)c3cn(C)cn3)CC2)cc1,i,nt,i,i,i
C/C(O)=C1\C(=O)[C@@H]2[C@H]3c4c[nH]c5cccc(c45)C[C@H]3C(C)(C)N2C1=O,nt,nt,nt,i[19.4 µM],nt
COC(=O)C1=C[C@@H](C(=O)OC)C2C3=C(C(=O)[C@@]2(C)NC(=O)c2ccccc2)[C@H](c2ccccc2)[C@@H]2C(=O)N(c4ccccc4)C(=O)[C@@H]2[C@@H]3C1 (stereo partly specified),i,nt,nt,i,nt
CCCCN(C(=O)Cn1ncc(Cl)c(Cl)c1=O)c1c(N)n(CC(C)C)c(=O)[nH]c1=O,16µM,i,22µM,71µM,28µM
COc1ccc(NC(=O)c2ccc3c(=O)n4nc(Nc5ccccc5C)sc4nc3c2)cc1,i,nt,4µM,i,?
N#CC(C#N)=C1C=CC=CN1/C(=C\c1ccccc1)C(=O)c1cccs1,i,i,i,i,i
COc1ccc(-n2c(SCC(=O)NCc3ccco3)nc3sc4c(c3c2=O)CCN(C)C4)cc1,32µM,i[11.6 µM],?,i,?
SMILES,Pol iota inh,WRN helicase inh,Pol beta inh,POLK inh,Pol eta inh
Cc1ccc2sc(N(Cc3cccnc3)C(=O)CCOc3ccccc3)nc2c1C,i,nt,i,i,i
COc1ccc(CC(=O)OCC(=O)Nc2ncc(Cl)c(C)c2Cl)cc1,?,i,nt,i,20µM
Cc1ccccc1C(=O)OCc1cc(=O)n2nc(-c3cccs3)sc2n1,?,nt,32µM,i,i
O=c1[nH]cnc2c1ncn2[C@H]1C[C@H](O)[C@@H](CO)O1,i,nt,nt,i,nt
CCc1ccc(NC(=O)C2CCN(S(=O)(=O)c3ccc4c(c3)NC(=O)C(C)S4)CC2)cc1 (stereo unspecified),79µM,i,?,i,i
CC(=O)Nc1ccc(-n2cc3c(c2-c2ccc(C)cc2)c(=O)n(C)c(=O)n3C)cc1,i,nt,i,i,i
O/N=C/c1cc(Br)ccc1OCc1ccccc1F,i,i,nt,i,i
C[C@H]1[C@@H](OC(=O)CCC(=O)O)OC2OC3(C)CC[C@H]4[C@H](C)CC[C@@H]1[C@@]24OO3 (stereo partly specified),nt,nt,nt,i[19.4 µM],nt
N#CC1=C2SCN(c3ccccc3)CN2C(=O)CC1c1c(Cl)cccc1Cl (stereo unspecified),89µM!,i,i,i,i
COc1ccc(CCNC(=O)c2cc(Nc3cc(C)cc(C)c3)nc3ccccc23)cc1OC,i,nt,i,i,i
Nc1nc(NCCO)nc(NCC2CCCO2)c1[N+](=O)[O-] (stereo unspecified),i,i,22µM,i,i
CCc1ccc(/C=C2\SC(=S)N(CCCC(=O)Nc3ccccc3C(=O)O)C2=O)cc1,71µM,?,?,i,?
Oc1cc(NCCc2cccnc2)cc2cccnc12,35µM,nt,nt,i,i
COc1cc(/C=N/NC(=O)c2cc(-c3ccco3)nc3ccccc23)cc(OC)c1O,45µM,i[11.6 µM],50µM,?,?
Cc1cc(C)c(C)c(S(=O)(=O)N[C@@H](C)C(=O)OCc2cc(=O)n3cc(Br)ccc3n2)c1C,50.1µM,i[11.6 µM],8.91µM,?,?
COc1ccc(S(=O)(=O)O)cc1P(=O)(c1ccccc1)c1ccccc1,i,i,i,i,i
CCOc1ccc(N=C2NC(=O)S/C2=C\c2ccc(N(C)C)cc2)cc1,?,?,i,i,79µM
Cc1c(C(=O)N2CCC(C)CC2)c(S(=O)(=O)Nc2cccc(C#N)c2)c(C)n1C,i,nt,i,i,i
CCSc1nnc(NC(=O)C2Cc3ccccc3CN2C(=O)c2ccco2)s1 (stereo unspecified),?,?,22µM,?,28µM
CCS(=O)(=O)N1Cc2ccccc2CC1C(=O)Nc1ncc(C)s1 (stereo unspecified),i,i,i,i,i
COc1cc(/C=C2/SC(=S)N(C)C2=O)ccc1OC(=O)c1ccco1,i,i,i,i,i
CN(C)c1ccc(/C=C/c2ccnc3ccc(N)cc23)cc1,i,nt,nt,i,nt
O=C(C[n+]1ccccc1Br)c1ccc(-c2ccccc2)cc1,?,nt,nt,i,nt
COc1cc(/C=C2\C(=O)N(c3ccc(S(N)(=O)=O)cc3)N=C2C)ccc1OC(=O)c1ccco1,2.51µM,i[11.6 µM],?,i,i
CC1=NN(c2ccc(C)cc2C)C(=O)C1C(c1ccccc1O)C1C(=O)N(c2ccc(C)cc2C)N=C1C (stereo unspecified),0.89µM,i,i,i,i
Cc1ccc(NC(=O)CCC(=O)c2cc(C)sc2C)nc1,?,i,nt,i,?
CCN(CC)c1ccc(NC(=O)CN2C(=O)c3cccnc3Oc3ccccc32)c(C)c1,i,nt,i,i,i
COCCN(CCOC)Cc1c(O)ccc2c1O/C(=C\c1ccco1)C2=O,?,i[11.6 µM],10µM,?,?
Cc1ccc(SCC(=O)Nc2ccc(-c3nnc(-c4ccco4)o3)cc2)cc1,i,i,50µM,?,?
COc1ccc2c(c1)Cc1sc(NC(=O)c3cccs3)nc1-2,i,i,i,i,?
